Compound activity (PubChem)
An excerpt weighted towards active compounds, which were near 8.6% of everything screened.
Lassa entry = blocks Lassa virus binding or cell entry | Lassa virus pseudotyped entry inhibition, cell-based qHTS | Potency, µM (doses to about 49.2 µM), for the others: top-dose activity change, negative = inhibition, actives largely listed as inhibitors | 18,000 compounds, 4.1% hits
Marburg entry = Marburg virus entry inhibition. Potency, µM (titrated, usually from 49.2 µM), inactives show at the top dose activity change, negative = inhibition, actives largely listed as inhibitors. 18,000 compounds, 6.5% hits. Marburg virus pseudotype entry/binding inhibition, cell-based. AID 720532
Numbers without * were called inactive; ? = inconclusive; · = no result shown; ! = not confirmed by another sample; [ ] = dose if it differs, or a comment. The call rests on the fitted dose curve; tested in HEK293 cells. On the % scale 0 is the no-effect control and ±100 the full control effect; potency means the concentration at half of the fitted maximal effect.

SMILES	Lassa entry	Marburg entry
Cc1cc2c(nc1C)CCCN2CC(O)CN1CCN(C)CC1 (centres undefined)	-17.3%[8.59 µM]	17.7%[8.59 µM]
Cc1cc(O)cc(C)c1C=Cc1cncc(-c2nn[nH]n2)c1	37.5%	-16.2%
C[C@H]1COc2cccc(F)c2S(=O)(=O)N1	18.8%	22.5%
CC(=O)[C@]1(O)Cc2c(O)c3c(c(O)c2[C@@H](O[C@H]2C[C@H](N)[C@H](O)[C@H](C)O2)C1)C(=O)c1c(O)cccc1C3=O	·	0.056µM*
COC(=O)/C=C/C(=O)N[C@@H]1CC[C@@]2(O)[C@H]3Cc4ccc(O)c5c4[C@@]2(CCN3CC2CC2)[C@H]1O5	28.2µM*	10µM*
Fc1ccc(-c2nn3ccccc3c2-c2ccncc2)cc1	-15.2%	?
CCN(CC)C(=O)c1cc(S(=O)(=O)Cc2ccccc2)c(N2CCC(c3ccccc3)CC2)cc1N(CC)CCN(C)C	14.1µM*	5.01µM*
CN(CCc1ccc(Cl)c(Cl)c1)C[C@@H](O)COc1ccc(NS(C)(=O)=O)cc1	-21.3%	14.1µM*
COc1ccc(N2C(=O)N3[C@H](c4ccccc4)[C@@H](C)C[C@H]4c5ccccc5C[C@]43C2=O)cc1	4.3%[8.59 µM]	2.0%[8.59 µM]
C[C@@H]1CC=C[C@@H]2[C@H]1C(=O)N(Cc1ccccc1)[C@H]2c1cccc(Br)c1	37.3%	3.4%
CCCCC#C[C@@H]1C=C[C@H](Oc2ccc(C(=O)OC)cc2)[C@@H](COC(=O)OCC)O1	6.4%[8.59 µM]	16.2%[8.59 µM]
C=C[C@@H](C)[C@@H](OP1(=O)O[C@@H](C=C)C[C@H](C=C)O1)[C@H](C)CO[Si](C)(C)C(C)(C)C (some centres undefined)	4.8%	?
COC(=O)[C@]1(C)CC[C@@]2(C)CC[C@@]3(C)C4=CC=C5C(=CC(=O)C(O)=C5C)[C@@]4(C)CC[C@@]3(C)C2C1 (some centres undefined)	5.62µM*	3.55µM*
C=CC(C1=CC(=O)C(OC)=CC1=O)c1ccc(OC)cc1 (centres undefined)	2.4%	?
O=C1C=C2C=C[C@@H]3C[C@@]2(O1)[C@H]1CCCCN31	?	14.1µM*
Cc1ccc2c(c1)CN(CCNC(=O)c1cc3ccccc3oc1=O)CC(C)O2 (centres undefined)	0.5%	-23.4%
CC1(C)C(=O)C=C[C@@]2(C)C1CC(O)[C@]1(C)C2CC[C@@]2(C)C(c3ccoc3)OC(=O)C3O[C@]312 (some centres undefined)	?	12.6µM*
CS(=O)(=O)Nc1cccc(-c2nc(N3CCNCC3)c3ccccc3n2)c1	14.9%	?
C=C(C)C(=O)c1ccc(OC)cc1	-17.4%	-13.7%
O=C(C=NO)NCCCCNC(=O)C=NO	12.7%[8.59 µM]	-2.6%[8.59 µM]
CC1(C)C(O)CC(O)[C@]2(C)C1CC(O)[C@]1(C)C2CC[C@@]2(C)C(c3ccoc3)OC(=O)C3O[C@]312 (some centres undefined)	2.1%	?
C=CC1CC2C=CCS[P@@](=O)(O1)O2 (some centres undefined)	-4.8%	3.9%
CC(=O)OC[C@H]1O[C@@H](ON=C[C@@H](C)[C@H](OCc2ccccc2)C(C)C)[C@@H](OC(C)=O)[C@@H](OC(C)=O)[C@@H]1OC(C)=O	·	43.0%[8.59 µM]
C=CCOC(=O)C(C(C)=O)[C@@H](NC(=O)OC)c1cccs1 (some centres undefined)	-15.4%[8.59 µM]	-6.4%[8.59 µM]
COC(=O)C1=C(C(=O)OC)[C@@H]2Nc3ccccc3[C@@]23C[C@@H](C(=O)OC)N(C(=O)Nc2ccc(C(F)(F)F)cc2)C3=N1	-15.9%[8.59 µM]	-15.4%[8.59 µM]
SMILES	Lassa entry	Marburg entry
CN1CCN(c2nc(-c3cccc(NS(C)(=O)=O)c3)nc3ccccc23)CC1	21.6%	-28.9%
COC(=O)C(C(=O)OC)[C@@H]1O[C@@]23COCC[C@]2(C)[C@@H]3c2ccccc21	-9.4%[8.59 µM]	17.1%[8.59 µM]
CCON=O	10µM*	-18.5%
COc1ccc(C2/C=C\CC(OCc3ccccc3)CC(=O)N2Cc2cccc(F)c2)cc1 (centres undefined)	?	-19.8%
CC(C)[C@@]1(NC(=O)[C@H]2CC3c4cccc5[nH]cc(c45)C[C@H]3N(C)C2)O[C@@]2(O)C3CCCN3C(=O)[C@@H](Cc3ccccc3)N2C1=O (some centres undefined)	-16.3%	8.91µM*
O=C1NC(=O)C(c2ccc(Cl)cc2)=C1Nc1ccc(Cl)c(C(=O)O)c1	46.8%	?
CN1CCCC(n2nc(Cc3ccc(Cl)cc3)c3ccccc3c2=O)CC1 (centres undefined)	?	7.94µM*
CCOc1ccc(N=C(C)Nc2ccc(OCC)cc2)cc1	-11.3%	11.2µM*
CCCCCCC[n+]1ccc(-c2cc[n+](CCCCCCC)cc2)cc1	-20.4%	-1.5%
ON=C1CCc2cc(-c3nc(C4CCNCC4)[nH]c3-c3ccncc3)ccc21	59.1%	-3.2%
Cn1cc(CNC2CCN(c3cccc(NC(=O)c4cccnc4)c3)CC2)cn1	-6.4%	-17.0%
CCC1/C=C/C=CCC(C)C(O)[C@@](C)(O)C(=O)C(C)C(O)C(C)C(=O)C(C)C(O)C(C)C=CC(=O)O[C@H]2C(C)C(CC1)O[C@]1(CCC(C)C(CC(C)O)O1)C2C (some centres undefined)	?	0.0794µM*
COc1cccc(CS(=O)(=O)c2ccccc2)c1	2.4%	9.9%
O=C(O)c1ccc(OCCCOc2ccc(C(=O)O)cc2)cc1	3.5%	7.9%
CC(C)C(=O)N[C@@H]1CCCN1C(=O)C=Cc1ccccc1	·	-46.9%[8.59 µM]
CNCCC=C1c2ccccc2C=Cc2ccccc21	?	5.01µM*
Nc1ncn([C@H]2O[C@@H](CO)[C@@H](O)[C@@H]2O)c(=O)n1	2µM*	3.16µM*
CC(C)CON=C1C[C@@H](O)[C@@H](O)[C@@H]2[C@H]3C(=O)N(Cc4ccccc4)C(=O)[C@@H]3CC[C@@H]12	-9.6%[8.59 µM]	0.7%[8.59 µM]
COc1cc(CO[C@H]2C=C[C@@H](c3ccccc3)O[C@H]2CO)cc(OC)c1	-17.6%[8.59 µM]	?
CC(C)=CCCC(C)=CCON=C1C[C@@H](O)[C@@H](O)[C@@H]2[C@H]3C(=O)N(C[C@@H]4CCCO4)C(=O)[C@@H]3CC[C@@H]12	3.0%[8.59 µM]	-5.0%[8.59 µM]
COc1ccc(CNc2nc(NCc3ccc(OC)cc3)c3ncn(C4CCCCC4)c3n2)cc1	?	3.55µM*
COC[C@@H](O)[C@H]1OCc2ccccc2[C@@H]1C=Cc1ccccc1	-0.1%[8.59 µM]	-36.8%[8.59 µM]
CC(=O)[C@@]1(O)CC[C@H]2[C@@H]3CCC4=CC(=O)CC[C@]4(C)[C@H]3CC[C@@]21C	-29.8%	-5.8%
CC(=O)C1=C(C)N(Cc2ccccc2)C(=O)NC1c1cccc(C(F)(F)F)c1 (centres undefined)	18.6%[8.59 µM]	-6.8%[8.59 µM]
COC(=O)CC=C[C@@H](C)[C@@H](C=NOC[C@@H](C)[C@H](OCc1ccccc1)C(C)C)NS(=O)(=O)c1ccc(C)cc1	·	-14.2%[8.59 µM]
SMILES	Lassa entry	Marburg entry
CN(C)CCc1cc2c(c3c1ccc1ccccc13)OCO2	?	12.6µM*
COc1ccc2c(c1)O[C@H](c1ccc3c(c1)OCO3)[C@@H](OC(=O)NS(=O)(=O)c1ccc(F)cc1)C2=O	2.7%	8.3%
O=S1(=O)CCSCCN1Cc1cccc(Cl)c1	·	17.9%
Nc1ccn([C@@H]2O[C@H](CO)[C@@H](O)[C@H]2O)c(=O)n1	-5.5%	7.5%
CN(C)CC(O)Cn1c2ccc(Br)cc2c2cc(Br)ccc21 (centres undefined)	22.4µM*	7.94µM*
COC(=O)c1ccc(CN2C(=O)[C@@]3(CC(C)=CC[C@@H](COc4ccccc4)O3)c3ccccc32)cc1	-19.6%[8.59 µM]	9.2%[8.59 µM]
